Our source for the inhibition values is PubChem BioAssay.

What is called inhibition is the change of the read-out against control, counted positive when it falls.

Test [1] has as its system transactivating tegument protein VP16 (Human herpesvirus 1). The experiment in a line: compounds suppressing VP16-driven luciferase signal – cell-based, luminescence, single concentration, counter-screen for SRC2 inhibitor project (AID 652007; in the data active means inhibition above about 36%). As to conditions: cell-based VP16 transactivation luciferase reporter, at 8.9 µM, hits give high values. Background: The purpose of a counterscreen is to sort out artefacts and off-target activity.

Test [2] addresses Nuclear receptor coactivator 2 (Homo sapiens) (UniProt Q15596). The experiment in a line: inhibition of GAL4-SRC2 driven luciferase expression – cell-based, luminescence, HEK293, triplicate, confirmation (AID 652008).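 Further: 0% = DMSO-treated cells and 100% = Gossypol at 36 µM.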 As to conditions: HEK293 GAL4-SRC2 luciferase reporter, at 8.9 µM, hits give high values. A general note: A reporter such as luciferase makes a cellular process visible.

The source made the active and inactive calls.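 How the source made its calls, unless noted: active means mean inhibition above 46.5%, the solvent-only control mean plus 3 SD; inactive means the rest.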

Chain of Nuclear receptor coactivator 2 (Homo sapiens) (Q15596 whole entry, looked up, the tested form may be a part): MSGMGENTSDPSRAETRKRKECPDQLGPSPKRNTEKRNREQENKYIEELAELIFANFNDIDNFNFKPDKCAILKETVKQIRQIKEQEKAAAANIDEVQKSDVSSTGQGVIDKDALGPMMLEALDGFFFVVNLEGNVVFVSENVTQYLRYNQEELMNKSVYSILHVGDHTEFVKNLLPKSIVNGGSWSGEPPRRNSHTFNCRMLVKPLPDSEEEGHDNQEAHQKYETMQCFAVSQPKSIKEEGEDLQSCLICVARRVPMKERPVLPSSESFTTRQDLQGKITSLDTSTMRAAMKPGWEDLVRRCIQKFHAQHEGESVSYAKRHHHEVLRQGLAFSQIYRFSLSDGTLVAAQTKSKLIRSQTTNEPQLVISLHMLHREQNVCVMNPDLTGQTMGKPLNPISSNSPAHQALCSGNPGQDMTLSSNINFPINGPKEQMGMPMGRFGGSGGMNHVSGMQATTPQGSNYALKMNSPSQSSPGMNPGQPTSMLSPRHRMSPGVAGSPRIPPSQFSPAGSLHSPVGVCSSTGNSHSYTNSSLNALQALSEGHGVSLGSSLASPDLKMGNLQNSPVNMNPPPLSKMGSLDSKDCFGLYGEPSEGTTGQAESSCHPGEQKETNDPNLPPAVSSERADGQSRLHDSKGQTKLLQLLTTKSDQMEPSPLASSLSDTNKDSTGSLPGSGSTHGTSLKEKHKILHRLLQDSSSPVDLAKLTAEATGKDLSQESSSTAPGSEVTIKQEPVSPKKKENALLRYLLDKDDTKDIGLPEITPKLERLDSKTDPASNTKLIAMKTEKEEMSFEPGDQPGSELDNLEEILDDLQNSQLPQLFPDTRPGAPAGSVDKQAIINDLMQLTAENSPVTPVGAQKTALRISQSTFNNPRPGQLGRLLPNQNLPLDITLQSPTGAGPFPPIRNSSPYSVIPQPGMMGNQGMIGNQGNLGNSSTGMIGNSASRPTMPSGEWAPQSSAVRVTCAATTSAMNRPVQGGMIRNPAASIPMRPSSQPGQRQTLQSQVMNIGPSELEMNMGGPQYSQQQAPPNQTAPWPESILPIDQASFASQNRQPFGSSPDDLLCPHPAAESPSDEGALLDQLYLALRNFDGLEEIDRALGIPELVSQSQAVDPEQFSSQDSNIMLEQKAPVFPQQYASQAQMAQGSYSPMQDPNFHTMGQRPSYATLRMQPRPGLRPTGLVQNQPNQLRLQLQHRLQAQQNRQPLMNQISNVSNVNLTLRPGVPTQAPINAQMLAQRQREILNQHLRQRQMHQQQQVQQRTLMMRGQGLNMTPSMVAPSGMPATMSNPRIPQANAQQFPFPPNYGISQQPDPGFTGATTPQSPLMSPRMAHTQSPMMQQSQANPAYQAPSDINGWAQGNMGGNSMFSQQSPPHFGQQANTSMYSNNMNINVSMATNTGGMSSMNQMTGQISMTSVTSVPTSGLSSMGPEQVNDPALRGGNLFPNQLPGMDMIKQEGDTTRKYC

`Cc1ccc(S(=O)(=O)/N=C(\N)c2ccc(F)cc2)cc1`: the inhibition is 5.17% (inactive) in test [1] and -14.9% (inactive) in test [2].

As for `Cc1oc(-c2cccc3ccccc23)nc1CN1CCN(c2ncnc3ccccc23)CC1`, the inhibition was -22.1% (inactive) in test [1] and 5.63% (inactive) in test [2].

As to `CCc1ccc(CNC(=O)c2cc3c(C)nc4ccccc4c3o2)cc1`, the inhibition in test [1] is 20.6% (inactive); in test [2], 10.3% (inactive).

`Cc1ccc(CS(=O)(=O)c2ncc(Cl)c(C(=O)Nc3ccc(OC(F)F)cc3)n2)cc1`: the inhibition is 76.9% (active) in test [1] and 28.9% (inactive) in test [2].

For the compound `CCn1c(SCC(=O)c2ccc(-c3ccccc3)cc2)nnc1-c1ccc(C(C)(C)C)cc1`, the inhibition in test [1] is 22.6% (inactive); in test [2], 31.3% (inactive).

Regarding `CC(=O)CCc1ccc(OCCCCN2CCC(Cc3ccccc3)CC2)cc1`, the inhibition in test [1] was 13.2% (inactive); in test [2], 0.94% (inactive).

As to `COc1ccc(CCNc2nnc(Sc3nnnn3-c3ccccc3)s2)cc1OC`, the inhibition in test [1] is 5.42% (inactive); in test [2] it was 20.1% (inactive).

With `COc1cc(OC)cc(C(=O)NCC2CCN(C(=O)C(=O)c3cccs3)CC2)c1`, the inhibition in test [1] was 18.9% (inactive); in test [2] it was 18% (inactive).

For the compound `O=C(c1ccc(CS(=O)Cc2ccc(Cl)cc2)o1)N1CCN(c2ccccn2)CC1` (stereo unspecified), the values for the inhibition in test [1] and in test [2] were -9.03% (inactive) and -6.91% (inactive), respectively.

Regarding `CCOC(=O)[C@]12CCCC=C1N(Cc1cccc3ccccc13)C(=O)[C@H](CC(=O)N1CCOCC1)C2`, the inhibition was -7.43% (inactive) in test [1] and -11% (inactive) in test [2].

Regarding `COc1ccc(S(=O)(=O)N2CCC(C(=O)c3ccc4c(c3)OCCO4)CC2)cc1`, the inhibition was -0.72% (inactive) in test [1] and -0.4% (inactive) in test [2].

In the case of `CCOC(=O)C1=C[C@@H](C(C)(C)C)N(S(=O)(=O)c2ccc(C)cc2)[C@H]1c1ccc(Cl)c(Cl)c1`, the inhibition in test [1] was 7.53% (inactive); in test [2], 17.4% (inactive).

As to `COC(=O)c1c(N)sc(C(=O)NCCc2ccccc2)c1C`, the inhibition in test [1] is -1.83% (inactive); in test [2], 49.4% (active).
